Test results reported in PubChem BioAssay (NCI).
This is part of a sample that, as a whole, favours compounds with a hit. Of some 83,000 tested, about 20% had one in any assay.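 In brief: 96-well plates, 48 h treatment, single concentration, percent growth endpoint.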 Unmarked numbers belong to inactive results. Calls of active or inactive are those of the source. Rule for the calls: active = growth percent below 10; inactive = the rest.

Key:
Assay in all cases: NCI-60 one-dose screen, 48 h (100 = growth as untreated, 0 = no growth, -100 = all killed)
Settings in all cases: 10 µM unless noted
NCI-H23 lung = tested on: NCI-H23 lung
NCI-H322M lung = tested on: NCI-H322M lung
HOP-62 NSCLC = tested on: HOP-62 NSCLC
NCI-H460 lung = tested on: NCI-H460 lung
HOP-92 NSCLC = tested on: HOP-92 NSCLC
NCI-H522 lung = tested on: NCI-H522 lung
A549/ATCC NSCLC = tested on: A549/ATCC NSCLC
786-0 renal = tested on: 786-0 renal
COLO 205 colon = tested on: COLO 205 colon
DU-145 prostate = tested on: DU-145 prostate
K-562 leukemia = tested on: K-562 leukemia
MALME-3M melanoma = tested on: MALME-3M melanoma
MDA-MB-231 breast = tested on: MDA-MB-231 breast
RXF 393 renal = tested on: RXF 393 renal
SF-268 CNS = tested on: SF-268 CNS
SF-295 CNS = tested on: SF-295 CNS
SF-539 CNS = tested on: SF-539 CNS
M14 melanoma = tested on: M14 melanoma
UACC-257 melanoma = tested on: UACC-257 melanoma

SMILES | growth (NCI-H23 lung) | growth (NCI-H322M lung) | growth (HOP-62 NSCLC) | growth (NCI-H460 lung) | growth (HOP-92 NSCLC) [%] | growth (NCI-H522 lung) | growth (A549/ATCC NSCLC) | growth (786-0 renal) | growth (COLO 205 colon) | growth (DU-145 prostate) | growth (K-562 leukemia) | growth (MALME-3M melanoma) | growth (MDA-MB-231 breast) | growth (RXF 393 renal) | growth (SF-268 CNS) | growth (SF-295 CNS) | growth (SF-539 CNS) | growth (M14 melanoma) | growth (UACC-257 melanoma)
CCN(CC)C(=O)CCCCCn1c2ccccc2c2c3c(c4c5ccccc5[nH]c4c21)C(=O)N(O)C3=O | 46.8% | 81.8% | -26.4% (active) | 53.1% | 78.5 | -66.5% (active) | 87.2% | 78.1% | -7.19% (active) | 69% | 40.8% | 102% | 42.9% | 45.6% | 51.6% | 62.5% | 39.7% | 53.9% | –
Cc1cc2nc3c4cc([N+](=O)[O-])cc([N+](=O)[O-])c4n(CCN(C)C)c3nc2cc1C | 77.7% | 72.2% | 64.7% | 65.4% | 80.7 | 70.6% | 73.5% | 80.4% | 71.1% | 92.1% | 62.3% | 76.5% | 77.2% | 58.3% | 74.1% | 62.9% | 76.5% | 80.1% | 107%
CNC(=O)c1cc(Oc2ccc3nc(NC(=O)Nc4ccc(Cl)cc4)sc3c2)ccn1 | 69% | 66.8% | 6.54% (active) | 64.4% | 63.3 | 78% | 44.1% | 75.3% | 79.4% | 53.2% | 65.6% | 17.7% | 34.4% | 50.8% | 56.2% | 66.3% | 83.5% | 63% | –
COc1ccc(/C=C/C(=O)NCCO)cc1 | 96.6% | 97.6% | 87.7% | 103% | 105 | – | 79.7% | 100% | 112% | 102% | 95.7% | 92.3% | 105% | 106% | 94.3% | 98.3% | 94.9% | 106% | –
Cc1ccc(Nc2c(C(N)=O)cnc3ccc(S(=O)(=O)Nc4cc(C)on4)cc23)cc1 | 95.1% | 95.8% | 89.8% | 103% | 84.1 | 92.2% | 103% | 106% | 101% | 109% | 117% | 108% | 99.5% | 105% | 104% | – | 92.7% | 100% | 101%
NCCn1cc(-c2nc(-c3c[nH]c4ncccc34)cs2)c2cc(Br)ccc21 | 81.9% | 80.1% | 78.1% | 14.9% | 53.6 | 100% | 65.3% | 87.3% | -17.1% (active) | 82.3% | 19.4% | 95.9% | 56.7% | 80.5% | 82.8% | 102% | 84.2% | 87.7% | 95.5%
O=C1Nc2ccccc2/C1=C/c1cn(CCCn2c3ccccc3c(=O)c3ccccc32)c2ccccc12 | 79.2% | 86.8% | 80.3% | 96.3% | 83.4 | 77.5% | 96.5% | 82.9% | 88.6% | 102% | 91.7% | 98.7% | 67.9% | 104% | 79.2% | 91.5% | 86.8% | 91.1% | 109%
Cc1cc2nc3c4cc(O)ccc4n(CCN(C)C)c3nc2cc1C | -35.3% (active) | -11% (active) | 3.06% (active) | 3.73% (active) | 21.1 | -13.5% (active) | -32.7% (active) | 5.67% (active) | -40.6% (active) | 6.38% (active) | 7.53% (active) | -61.6% (active) | -5.62% (active) | -54% (active) | 9.22% (active) | -19.8% (active) | -13.1% (active) | -33.7% (active) | -15.1% (active)
